# From the supplement of paper PMC10670038
# Where a name gives a salt, the structure may show the parent alone. ± gives the standard deviation of the averaged measurements. In all, about 2,000 compounds were measured (“relative cell viability vs DMSO, compound + 0.2 uM CuET”: median about 1, lowest 2% from about 0.25 on). The full list was thinned out, with the lowest values kept by preference.
# System: TE10
# Assay: relative cell viability vs DMSO, compound + 0.2 uM CuET (fraction); TE10 is an esophageal squamous carcinoma line; higher = less cytotoxic
# Details: 2 µM; co-treatment: CuET (bis(diethyldithiocarbamate)copper) 0.2 uM; 48 h
# Protocol: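 TE10 ESCC cells (1,000/well, 384-well plates) were treated with Selleck bioactive library compounds at 2 uM combined with 0.2 uM CuET (copper diethyldithiocarbamate) for 48 h. Viability was read by CellTiter-Glo and expressed relative to DMSO wells. Two technical replicates (A, B).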
row,SMILES,relative cell viability
1,CC1=C(O)C(=O)C=C2C1=CC=C1[C@@]2(C)CC[C@@]2(C)[C@@H]3C[C@](C)(C(=O)O)CC[C@]3(C)CC[C@]12C [Celastrol],0.154 ± 0.0064
2,Cc1cc(C(=O)CN2CCCC2)c(C)n1-c1ccc(F)cc1,0.959 ± 0.085
3,CCN1CCN(C(=O)Cc2ccc(Nc3ncc(F)c(Nc4ccc(C(=O)Nc5ccccc5Cl)cc4)n3)cc2)CC1 [Aurora A Inhibitor I],0.182 ± 0.01
4,C[C@@H]1CC[C@H]2[C@@H](C)C(=O)O[C@@H]3O[C@@]4(C)CC[C@@H]1[C@]32OO4 [Artemisinin],1.08 ± 0.11
5,C=C[C@H]1CN2CC[C@H]1C[C@H]2[C@H](O)c1ccnc2ccccc12 [Cinchonidine],1.03 ± 0.057
6,"NCC(O)c1ccc(O)cc1 (racemic) [(+,-)-Octopamine HCl]",0.697 ± 0.56
7,CC(C)=CCC[C@]1(C)C=Cc2c(O)c3c(c(CC=C(C)C)c2O1)O[C@]12C(=C[C@@H]4C[C@H]1C(C)(C)O[C@@]2(C/C=C(/C)C(=O)O)C4=O)C3=O [Gambogic Acid],0.2853 ± 0.00092
8,CC(=O)OC12COC1CC(O)C1(C)C(=O)C(O)C3=C(C)C(O)CC(O)(C(OC(=O)c4ccccc4)C21)C3(C)C (stereo not given) [10-Deacetylbaccatin-III],0.849 ± 0.011
9,O=c1cccc2n1C[C@@H]1CNC[C@H]2C1 [Cytisine],1.07 ± 0.033
10,N#CC(C#N)=Cc1ccc(O)c(O)c1,0.937 ± 0.14
